ABHD5 PLIN5 PPI: blocks binding of human ABHD5 to perilipin-5. Split G. princeps luciferase complementation, luminescence, 4 h. inhibition, % at 4 µM. 360,000 compounds, 0.78% hits. AID 602281;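 active means inhibition above the mean inhibition across every tested compound plus 3 SD, cut at about 22% in these data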
MBD2 inh: MBD2-methylated oligo binding inhibition | Q9UBB5 | TR-FRET, MBD2 binding to methylated oligonucleotide | inhibition, % at 4.4 µM | 370,000 compounds, 0.31% hits; in the data active means inhibition above about 13%
Target sequence (Q9UBB5 whole entry, looked up): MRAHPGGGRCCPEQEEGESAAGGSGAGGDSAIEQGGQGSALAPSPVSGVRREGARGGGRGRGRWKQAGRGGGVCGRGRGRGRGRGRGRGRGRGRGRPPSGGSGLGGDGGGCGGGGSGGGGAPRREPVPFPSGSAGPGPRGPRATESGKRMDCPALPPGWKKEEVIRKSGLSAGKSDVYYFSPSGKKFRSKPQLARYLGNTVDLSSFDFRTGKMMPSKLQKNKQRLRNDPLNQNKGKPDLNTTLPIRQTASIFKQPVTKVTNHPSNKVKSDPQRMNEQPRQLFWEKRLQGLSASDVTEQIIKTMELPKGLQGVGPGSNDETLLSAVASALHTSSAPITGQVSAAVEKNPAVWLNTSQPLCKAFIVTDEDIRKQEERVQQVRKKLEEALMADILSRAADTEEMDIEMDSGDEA
LEDGF integ inh: blocks HIV-1 LEDGF/p75-dependent DNA integration; 370,000 compounds, 0.64% hits; inhibition, % at 3.7 µM; TR-FRET IN-LEDGF/p75 DNA integration, Eu/Cy5;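 active means inhibition above the screen-wide mean plus 3 SD, cut at about 13% in these data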;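 further: signal is the Cy5 over europium emission ratio at 671 and 618 nm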
UHRF1 binding: UHRF1 methyl-DNA binding inhibition. Q96T88. UHRF1 binding to methylated oligo, TR-FRET. inhibition, % at 4.4 µM. 370,000 compounds, 0.75% hits; in the data active means inhibition above about 21%;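 further: UHRF1 SRA domain binding a hemimethylated CpG hairpin DNA probe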
PRMT1 FP inh: blocks human protein arginine methyltransferase 1. 370,000 compounds, 1.3% hits. recombinant PRMT1, activity-based probe fluorescence polarization. Q99873. inhibition, % at 2.79 µM. AID 652257;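 active means inhibition above about 21% made by adding two undisclosed values, limit read from the data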
rCAG RNA binder: r(CAG) repeat RNA binding; TO-PRO-1 dye displacement fluorescence; inhibition, % at 3 µM; 370,000 compounds, 1.3% hits; AID 651821;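 active means inhibition above the plate cutoff, the mean of all test compounds on that plate plus 3 SD, cut at about 35% in these data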;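 further: higher means more dye released from RNA so lower well fluorescence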
IN multimer act: activates HIV-1 integrase multimerization in LEDGF counter-screen; shares compounds with LEDGF integ inh; TR-FRET HIV-1 integrase multimerization, biochemical; activation, % at 7.7 µM; 2,000 compounds, 17% hits; in the data active means activation above about 8.9%
TRFRET interf: TR-FRET optical interference, LEDGF/p75 integration counter-screen. shares compounds with LEDGF integ inh. TR-FRET optical interference counterscreen, HIV-1 IN multimerization. inhibition, % at 7.7 µM. 2,000 tested, under 10 active. AID 1053135;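 active means inhibition above the mean over all tested compounds plus 3 SD, which no compound reached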
LEDGF integ conf: confirmation of HIV-1 LEDGF/p75-dependent integration inhibitors. shares compounds with LEDGF integ inh. TR-FRET LEDGF/p75-dependent HIV-1 integration, biochemical. inhibition, % at 3.7 µM. 2,000 compounds, 36% hits. AID 1053136; in the data active means inhibition above about 14%
Numbers stand for hits; – = inactive; · = not tested or not shown. An excerpt weighted towards active compounds, which were near 4.1% of everything screened.

SMILES | ABHD5 PLIN5 PPI | MBD2 inh | LEDGF integ inh | UHRF1 binding | PRMT1 FP inh | rCAG RNA binder | IN multimer act | TRFRET interf | LEDGF integ conf
CCOc1ccc(-n2c(SCC(=O)Nc3ccc4c(c3)OCCO4)nnc2-c2ccncc2)cc1 | · | – | – | – | – | – | · | · | ·
O=C1C2C3C=CC(CC3)C2C(=O)N1c1ccccc1 (centres undefined) | – | – | – | – | – | – | · | · | ·
O=C1c2c(O)cc(O)cc2O[C@H](c2ccc(O)c(O)c2)[C@H]1O | – | – | 22.6 | – | – | – | – | – | –
Cc1ccc(/C=N/Nc2nncn2N)cc1 | – | – | 65 | – | – | – | – | – | –
C[C@@H]1ON(C)[C@H]2C[C@H]3c4cc(N5CCN(C)CC5)ccc4CCN3C[C@@H]12 | · | – | – | – | – | – | · | · | ·
CN(C)c1cc(Cl)c2nonc2c1N | – | – | 26.3 | – | – | – | – | – | –
C(=C\n1nnc2ccccc21)/c1ccc[nH]1 | – | – | 27.0 | – | – | – | – | – | 37.3
CCc1ccc2c(c1)C(NC(C)=O)C(=O)N2CCN1CCOCC1 (centres undefined) | – | – | 14.5 | – | – | – | – | – | 32.7
O=C1OC(Nc2cc(Br)cc3cccnc23)c2ccccc21 (centres undefined) | – | – | 53.5 | – | 31.0 | – | – | – | 73.8
CCOC(=O)[C@]12CCCCC/C=C\1N(CCc1ccc(Cl)cc1)C(=O)[C@H]2CC(=O)NCCc1ccccc1OC | · | – | 18 | – | – | – | – | – | –
Clc1cccc(C2CCN(Cc3nc(CC4CC4)no3)C2)c1 (centres undefined) | – | – | 35 | – | – | – | – | – | –
CN(C)Cc1c(O)ccc2c3c(c(=O)oc12)CCCCC3 | – | – | – | – | – | – | · | · | ·
C[C@@H](NC(=O)C[C@H]1CC[C@H]2[C@@H](COc3ccc(NC(=O)Nc4ccccc4)cc3C(=O)N2C)O1)c1ccccc1 | · | – | – | – | – | – | · | · | ·
CC1CN(C(=O)c2nn(C)cc2[N+](=O)[O-])CC(C)O1 (centres undefined) | – | – | 42 | – | – | – | – | – | –
O=S(=O)(c1ccccc1)N1CCN(c2cccc(Cl)c2)CC1 | – | – | – | – | – | – | · | · | ·
CCN=C1SC(C(=O)Nc2cccc(Cl)c2)CC(=O)N1CC (centres undefined) | – | – | – | – | – | – | · | · | ·
COc1ccc(C2C(C#N)=C(N)OC3=C2C(=O)CC(C)(C)C3)cc1Cn1nc(C)c([N+](=O)[O-])c1C (centres undefined) | – | – | 14.5 | – | – | – | – | – | –
CC(=C1N=C(c2ccccc2)OC1=O)c1cccs1 | · | – | 19 | – | – | – | – | – | –
CCCc1nc2ccc(C)cn2c1Cc1ccc(C)cc1 | – | – | 14 | 21 | – | – | – | – | –
CCOc1ccc(C=NNc2ccc(S(=O)(=O)Nc3ccccc3C(=O)O)cc2[N+](=O)[O-])cc1OC | – | · | · | · | · | · | · | · | ·
Cc1nc2c(O)c3c(c(O)c2nc1C)C1C=CC3CC1 | – | – | 21 | – | – | – | – | – | –
NC(=O)c1ccc(SCC(=O)OCC(=O)N2CCCCC2)c([N+](=O)[O-])c1 | – | – | – | – | – | – | · | · | ·
COC(=O)C(Cc1ccc(O)cc1)NS(=O)(=O)Cc1ccccc1 (centres undefined) | · | – | – | – | – | – | · | · | ·
CCOC(=O)c1cc(C#N)c(SCC(N)=O)[nH]c1=O | – | – | – | – | – | – | · | · | ·
COc1cccc(NC(=O)Nc2c(-c3ccc(C(F)(F)F)cc3)nc3ncccn23)c1 | · | – | – | – | – | – | · | · | ·
Cc1noc(NS(=O)(=O)c2ccc(NC(=O)c3ccoc3C)cc2)c1C | – | – | – | – | – | – | · | · | ·
CCCS(=O)(=O)c1c(S(=O)(=O)CCC)c2c(C)cccn2c1C(N)=O | – | – | – | – | – | – | · | · | ·
CCOC(=O)C1=C(C)N(C)C(=O)NC1c1cc2c(cc1[N+](=O)[O-])OCO2 (centres undefined) | – | – | 14 | – | – | – | 10 | – | –

Source: PubChem (The Scripps Research Institute Molecular Screening Center)
